Mcl-1 Bim block = inhibitors of Bim-Mcl-1 interaction, human | Q07820 | Bead-based flow cytometry, Bim peptide-Mcl-1 binding | inhibition, % at 10 µM | 0.1% of 190,000 active; in the data active means inhibition above about 40%
Hck-Nef inh = inhibitors of human Hck kinase activated by Nef. inhibition, % at 20 µM. AID 463187. 0.68% of 220,000 active. P08631. Recombinant Hck-YEEI plus Nef, Z-Lyte FRET kinase assay;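 active means Hck-Nef kinase inhibition above about 50%, limit read from the data; inactive means inhibition below that limit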
Target sequence (P08631 whole entry, looked up): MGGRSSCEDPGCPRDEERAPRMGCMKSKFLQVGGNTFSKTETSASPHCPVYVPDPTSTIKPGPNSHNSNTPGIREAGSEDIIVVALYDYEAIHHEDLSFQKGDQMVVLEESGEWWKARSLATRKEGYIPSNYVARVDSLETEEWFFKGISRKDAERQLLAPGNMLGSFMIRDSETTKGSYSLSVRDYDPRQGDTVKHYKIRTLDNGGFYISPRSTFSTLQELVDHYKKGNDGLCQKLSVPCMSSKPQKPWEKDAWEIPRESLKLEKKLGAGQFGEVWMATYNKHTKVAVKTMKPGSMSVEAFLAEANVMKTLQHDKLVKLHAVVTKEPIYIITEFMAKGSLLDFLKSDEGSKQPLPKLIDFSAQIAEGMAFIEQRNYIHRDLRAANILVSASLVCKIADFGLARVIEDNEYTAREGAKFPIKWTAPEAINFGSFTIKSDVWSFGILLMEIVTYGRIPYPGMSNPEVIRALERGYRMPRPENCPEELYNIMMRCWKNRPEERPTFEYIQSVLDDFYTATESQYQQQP
Mcl1 Bid PPI = disrupts binding of human Mcl-1 to Bid peptide; 0.97% of 220,000 active; AID 1021; TR-FRET Mcl-1/Bid-Dy647 peptide binding, 1536-well; Q07820; inhibition, % at 21.7 µM;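 active means compounds that cut the binding signal by more than half at the single screening dose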;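 further: His-tagged Mcl-1 with europium anti-His antibody binding Bid BH3 peptide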
Pf gamet viab = inhibitors of late stage P. falciparum gametocyte viability; P. falciparum stage V gametocytes, ATP luminescence, 24 h; AID 743093; 0.065% of 150,000 active; inhibition, % at 10.9 µM;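 active means inhibition above the mean plus 3 SD of compounds within the control limits, set per campaign, cut at about 38% in these data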
Mcl1-Noxa inh = disrupts binding of human Mcl-1 to Noxa peptide; inhibition, % at 21.7 µM; Q07820; TR-FRET Mcl-1/Noxa peptide binding, 2 h; 1.5% of 220,000 active;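 active means compounds that cut the protein-peptide binding signal by more than 50% relative to plate controls in a single-dose test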;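 further: His-tagged Mcl-1 with rhodamine Noxa BH3 peptide and terbium anti-His antibody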
14-3-3 Bad PPI = disrupts binding of bovine 14-3-3 zeta to phospho-Bad peptide; P63103; 0.71% of 220,000 active; inhibition, % at 21.7 µM; TR-FRET 14-3-3zeta/Dy647-pBad peptide displacement, 1 h;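 active means inhibition above about 70%, limit read from the data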
Target sequence (P63103 whole entry, looked up): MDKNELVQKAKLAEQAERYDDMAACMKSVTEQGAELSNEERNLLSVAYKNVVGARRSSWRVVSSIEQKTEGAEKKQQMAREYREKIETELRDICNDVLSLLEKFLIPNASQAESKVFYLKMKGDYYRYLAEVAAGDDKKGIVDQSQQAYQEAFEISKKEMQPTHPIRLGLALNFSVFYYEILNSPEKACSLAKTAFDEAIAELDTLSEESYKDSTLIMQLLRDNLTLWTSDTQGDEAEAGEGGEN
Large screens that a line does not name were inactive; [ ] = another dose, or the depositor's remark. Hits are enriched below; roughly 2.9% of the tested compounds scored in any of these assays.

CC(=O)Oc1ccc(N2C(=O)C3C4C=CC(CO)(O4)C3C2=O)cc1 (centres undefined)	none
Cc1cc(C2=NNC(=NC3CC3)SC2)c(C)n1-c1c(C)n(C)n(-c2ccccc2)c1=O	Mcl1-Noxa inh 52
Cc1cccc(N(C)S(=O)(=O)c2ccc3[nH]cc(C(=O)N4CCOCC4)c(=O)c3c2)c1	Mcl1 Bid PPI 50.6
CCOc1cc(CNCCCN2CCOCC2)cc(Br)c1OCC(=O)Nc1cccc(C(F)(F)F)c1	14-3-3 Bad PPI 79.3 (no result: Pf gamet viab)
CS(=O)(=O)c1nc2ccccc2n1Cc1ccccc1	none
C/C(=N\Nc1ccc(C(=O)O)cc1)c1ccc2c(c1)Nc1ccccc1S2	Mcl1 Bid PPI 57, Mcl1-Noxa inh 87 (no result: Mcl-1 Bim block)
C/C(=N\NC(=O)c1ccc(CSc2nncn2C)cc1)c1ccc(C#N)cc1	none
Brc1ccc(C2=Nc3cccc4cccc(c34)N2)o1	Mcl1-Noxa inh 55
Cc1ccc(C)c(/C=N/NC(=S)NC(C)C)c1	none
COC(=O)c1ccc(COc2ccc(/C=C(\C#N)c3nc4ccccc4[nH]3)cc2OC)o1	none
O=C(Nc1ccc(N2CCCCCC2)cc1)c1ccccc1Cl	Mcl1-Noxa inh 52 (no result: Pf gamet viab)
COc1cccc(N=Nc2c(N)[nH]n3c(=O)cc(-c4ccccc4)nc23)c1	Mcl1 Bid PPI 56
COC1CCCCC1NS(=O)(=O)c1ccc(Cl)cc1 (centres undefined)	none (no result: Pf gamet viab)
CNC(=O)NC(=O)COC(=O)c1ccccc1OCc1ccccc1	Mcl1-Noxa inh 54
O=[N+]([O-])c1ccc2c(OCc3nnc(-c4ccccc4Br)o3)ncnc2c1	Mcl1-Noxa inh 61 (no result: Mcl-1 Bim block)
CCc1ccc(NC(=O)COc2ccc(/C=C(/C#N)c3nc4ccccc4[nH]3)cc2OC)cc1	Mcl1 Bid PPI 56
CCOC(=O)C1CCN(C(=O)COc2ccc(N(C)S(=O)(=O)c3ccc(OCC)cc3)cc2)CC1	none
Cc1noc(C)c1C(=O)NC1CCCc2ccccc21 (centres undefined)	none (no result: Pf gamet viab)
c1ccc(-c2nc3nc4ccccc4nc3n2CC2CCCO2)cc1 (centres undefined)	none (no result: Mcl-1 Bim block)
COc1ccc(/C=N/NC(=O)c2ccc(O)cc2O)cc1CSc1ccccn1	Mcl1-Noxa inh 98.2
N#Cc1sc2nc(C3CC3)cc(-c3ccccc3)c2c1N	none
Cc1nc(C)c(C(=O)Nc2ncc([N+](=O)[O-])s2)o1	Mcl1-Noxa inh 69.2 (no result: Pf gamet viab)
Cc1cc(=O)n2[nH]c(N)c(N=Nc3ccccc3)c2n1	none (no result: Pf gamet viab)
COc1c(Cl)cc(Cl)cc1CNCCO	none
Cc1nn(-c2ccccc2)c(Cl)c1C(=O)Nc1ccc(N2CCOCC2)cc1	none (no result: Pf gamet viab)
O=C(/C=C/c1ccc(O)cc1)c1ccc(O)cc1O	none (no result: Pf gamet viab)
NC(=S)n1[nH]c(-c2ccc([N+](=O)[O-])cc2)c(N=Nc2ccccc2[N+](=O)[O-])c1=O	Mcl1 Bid PPI 90.1, Mcl1-Noxa inh 84.2
O=C(NCCN1CCN(C(=O)c2cccs2)CC1)C(=O)Nc1ccc(Br)cc1	none (no result: 14-3-3 Bad PPI)
Cn1c2ccccc2c2cnn(CC(=O)Nc3ccccc3Br)c(=O)c21	14-3-3 Bad PPI 73.6 (no result: Mcl-1 Bim block)
O=C(CN(CC1CCCO1)C(=O)CNS(=O)(=O)c1ccccc1)NCc1ccco1 (centres undefined)	none
CCNC(=O)c1cc(S(=O)(=O)N(C)C)c(Cl)cc1Cl	Mcl1 Bid PPI 72.1, 14-3-3 Bad PPI 87.8
O=S(=O)(O)c1nc2ccccc2n1Cc1ccccc1	14-3-3 Bad PPI 70.6 (no result: Pf gamet viab)
CC(C)(C)NS(=O)(=O)c1ccc(CCC(=O)O)cc1	none
CC(C)[C@@H](CO)NC(=O)c1ccc2c3n(nc2c1)-c1ccccc1CO3	none (no result: Mcl-1 Bim block, Pf gamet viab)
CCc1nnc(NS(=O)(=O)c2ccc(N=CC3=C(O)CC(C)(C)CC3=O)cc2)s1	Mcl-1 Bim block 44.0
CCOC(=O)c1cccc(NC(=O)C2CCN(S(=O)(=O)c3cnc[nH]3)CC2)c1	none (no result: Pf gamet viab)
O=[N+]([O-])c1cc(/C=N\O)ccc1Oc1ccc(F)cc1	14-3-3 Bad PPI 84.5
Cc1cc(C(=O)CSc2nnc(-c3ccc(OC(F)F)cc3)o2)c(C)n1Cc1cccs1	none
CC(C)CC1NC(=O)N(CC(=O)N2c3ccccc3NC(=O)C2(C)C)C1=O (centres undefined)	Mcl1-Noxa inh 82
COc1cccc(/C=N/NC(=O)c2c(-c3ccccc3)noc2C)c1	none (no result: Pf gamet viab)
CCC(C)NC(=O)C(=O)NC1CCCC1 (centres undefined)	none (no result: Pf gamet viab)
COc1ccc(N=c2oc3c(OC)cccc3cc2C(=O)NCc2ccco2)c(OC)c1	Mcl1 Bid PPI 65 (no result: Pf gamet viab)
Cc1ccc(OCC(=O)N/N=C/c2cccn2C)cc1	14-3-3 Bad PPI 70 (no result: Pf gamet viab)
Cc1ccccc1NS(=O)(=O)c1ccc(C)c(C(N)=O)c1	none
Cc1c(NC(=O)C(C)OC(=O)c2c3c(nc4ccccc24)CCC3)c(=O)n(-c2ccccc2)n1C (centres undefined)	Mcl1-Noxa inh 54.1
COc1cc(-c2nc(N)n[nH]2)cc(OC)c1OC	none
Cn1c(CSc2nc3ccccc3s2)nnc1SCC(=O)NCc1cccnc1	Mcl1 Bid PPI 94 (no result: Pf gamet viab)
COc1cc(C=O)cc(Br)c1OCC(N)=O	none
CCN(CC)CCN(C(=O)c1ccc(N2C(=O)CCC2=O)cc1)c1nc2cc3c(cc2s1)OCCO3	none
CCN(CC)c1ccc(/C=N/Nc2cccc(C)c2)c(O)c1	Mcl1 Bid PPI 79
CC1CCCN(C(=O)c2cccc(S(=O)(=O)Nc3cc(C(F)(F)F)ccc3Cl)c2)C1 (centres undefined)	14-3-3 Bad PPI 89.9 (no result: Pf gamet viab)
CCc1ccc(NC(=O)N(CCN2CCOCC2)Cc2ccc3c(c2)CCCN3CC)cc1	Mcl1-Noxa inh 73.9 (no result: Pf gamet viab)
O=C(Cc1ccccc1)Nc1ccc(N2CCCC2)cc1	Mcl1-Noxa inh 82 (no result: 14-3-3 Bad PPI)
O=C(Nc1sc2c(c1C(=O)O)CCC2)c1ccccc1	Mcl1 Bid PPI 72.1, 14-3-3 Bad PPI 83.2
CCOc1c(Cl)cc(Cl)cc1CNCCNCCO	14-3-3 Bad PPI 72 (no result: Pf gamet viab)
CCn1c(-c2cc(C3CC3)nc3ccccc23)n[nH]c1=S	Mcl1-Noxa inh 54.7
Cc1[nH]n(C(N)=S)c(=O)c1N=Nc1ccc(S(=O)(=O)N2CCCCCC2)cc1	Mcl-1 Bim block 51
Cn1c(N)c(C(=O)COC(=O)c2cc(C(F)(F)F)nc3ccccc23)c(=O)n(Cc2ccccc2)c1=O	none (no result: Pf gamet viab)
O=C1/C(=C\c2ccco2)NC(=S)N1c1ccccc1	Hck-Nef inh 52.7, Mcl1-Noxa inh 58.0
Cc1nn(Cc2ccccc2)c(C)c1NC(=O)CSc1nc(-c2ccccc2)nc2c1cnn2-c1ccccc1	Mcl1 Bid PPI 79.7
CCOCCCn1c(=NC(C)=O)c(C#N)cc2c(=O)n3cccc(C)c3nc21	none (no result: Mcl-1 Bim block)
O=C(CN1CCc2ccccc21)NC(=O)NCc1ccco1	none
COc1cccc(C(=O)NCCN2CCOCC2)c1	none
C=C(C)CN1C(=O)C(O)(CC(=O)c2ccc3c(c2)OCCO3)c2ccccc21 (centres undefined)	none (no result: Pf gamet viab)
CC(C)(C)Cc1nnc(NC(=O)Cc2cccs2)s1	Mcl1-Noxa inh 60
CC1CCN(S(=O)(=O)c2cccc(C(=O)Nc3ccccn3)c2)CC1	Mcl1 Bid PPI 79
